Assay in all cases: NCI-60 one-dose screen, 48 h (100 = growth as untreated, 0 = no growth, -100 = all killed)
Holding throughout (conditions): 10 µM unless noted

Assay [1] relates to T-47D breast.
Assay [2] concerns BT-549 breast.
For assay [3], the system named is MDA-MB-435 melanoma.
Assay [4] deals with SW-620 colon.
The subject of assay [5] is MCF7 breast.
In assay [6] the test system is HCT-116 colon.
The subject of assay [7] is HCC-2998 colon.
For assay [8], the system named is KM12 colon.

This is part of a sample that, as a whole, favours compounds with a hit. Of some 83,000 tested, about 20% had one in any assay.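 Plates (96-well) were seeded with cells, treated with compound at one concentration, and incubated for 48 hours before percent growth was determined.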 A number with no mark means an inactive call. Calls of active or inactive are those of the source. Rule for the calls: active = growth percent below 10; inactive = the rest.

On to `COc1ccc(N)c(N)c1`, for which the growth in assay [1] is 92.6%; in assay [2], 88%; in assay [3], 101%; in assay [4] it was 109%; in assay [5], 60.2%; in assay [6] it was 96.1%. The growth was 92.7% in assay [7] and 101% in assay [8].

Turning to `CCN1C(=O)N(CC)C2Nn3c(s/c(=C4\C(=O)Nc5ccccc54)c3=O)=NC21` (stereo not drawn), the growth in assay [1] was 45.8%; in assay [2], 65.3%; in assay [3], -51% (active); in assay [4], 27.6%; in assay [5], 29.1%; in assay [6], 31.8%. In addition, the growth was 88% in assay [7] and 33% in assay [8].

Turning to `NCCCNc1nc2ccccc2c2c(=O)c3cc(F)cc(F)c3sc12`, the growth in assay [1] is 92.7%; in assay [2] it was 93.4%; in assay [3], -91.2% (active); in assay [4], -75.6% (active); in assay [5], 75.5%; in assay [6], 53.2%. Moreover, the values for the growth in assay [7] and in assay [8] were 75.3% and 79.1%, respectively.

For the compound `COc1nc2ccc(C)cc2cc1-c1nc2c(cnn2-c2ccccc2)c(=O)[nH]1`, the growth in assay [1] was 81.9%; in assay [2], 89.6%; in assay [3], 8.39% (active); in assay [4] it was 58.5%; in assay [5], 50.6%; in assay [6], 67.2%. Besides, the results for the growth in assay [7] and in assay [8] were 96.3% and 70.6%, respectively.

On to `NC(=O)C1(Nc2ccc(Br)cc2)CCCC1`, for which the growth was 98.9% in assay [1]; 104% in assay [2]; 105% in assay [3]; 106% in assay [4]; 92.2% in assay [5]; 105% in assay [6]. For the same compound, the growth was 116% in assay [7] and 109% in assay [8].

As for `O=c1c2cc(F)cc(Cl)c2sc2c(NCCCNCCO)nc3ccccc3c12`, the growth in assay [1] is 101%; in assay [2], 82.4%; in assay [3], 61.1%; in assay [4], -32% (active); in assay [5], 64.6%; in assay [6], 65.1%. The growth in assay [7] is 60.9%; in assay [8] it was 66.7%.

As to `CN1CCN(c2ccc(-c3cc4c(Nc5ccc(F)c(Cl)c5)ncnn4c3)cn2)CC1`, the growth in assay [1] is 96.2%; in assay [2] it was 105%; in assay [3], 96.1%; in assay [4] it was 40.4%; in assay [5], 77.4%; in assay [6] it was 1.89% (active). In addition, the growth in assay [7] is 98.6%; in assay [8], 93.7%.

Turning to `Cc1cccc(OCC(O)CN2CCN(c3ccc(Cl)cc3)CC2)c1` (stereo not drawn), the growth in assay [1] is 107%; in assay [2], 99.6%; in assay [3], 111%; in assay [4], 104%; in assay [5] it was 87.5%; in assay [6], 86.7%. In addition, the growth was 110% in assay [7] and 106% in assay [8].

With `c1ccc2cc(C[n+]3ccn(CCCCCCn4cc[n+](Cc5ccc6ccccc6c5)c4)c3)ccc2c1`, the growth in assay [1] is 38.5%; in assay [2], 9.69% (active); in assay [3], 59.2%; in assay [4], 95.5%; in assay [5], 49.8%; in assay [6], 45.2%. The growth is 59.4% in assay [7] and 41.2% in assay [8].

`CCOC(=O)C1=C(N)Oc2c(sc3c(C)cccc23)C1c1ccc(F)cc1` (stereo not drawn): the growth was 28% in assay [1]; 18.1% in assay [2]; 22.4% in assay [4]; 7.39% (active) in assay [5]; 9.01% (active) in assay [6]; 9.19% (active) in assay [7]. Besides, the growth in assay [8] is 9.22% (active).

For `N[C@@H](Cc1ccccc1)[C@@H](O)C(=O)NCc1ccc(F)cc1`, the growth in assay [1] is 113%; in assay [2], 105%; in assay [3], 101%; in assay [4], 103%; in assay [5], 94.9%; in assay [6], 96.1%. Besides, the growth in assay [7] is 113%; in assay [8], 102%.

Turning to `CC1=C(C)C(=O)C(Nc2cccc(C(=O)OC(C)(C)C)c2)=C(Br)C1=O`, the growth in assay [1] was -0.52% (active); in assay [2], 92.9%; in assay [4] it was 91.3%; in assay [5], 27.1%; in assay [6], 62.3%; in assay [7], 100%. Further, the growth in assay [8] was 99.9%.

For the compound `O=C(N/N=C/[C@H](O)[C@H](O)[C@H](O)CO)c1ccc(NC(=O)c2cccnc2)cc1`, the growth in assay [1] is 99.2%; in assay [2], 102%; in assay [3], 103%; in assay [4], 103%; in assay [5], 92%; in assay [6], 105%. Besides, the growth in assay [7] was 110%; in assay [8], 103%.

As for `CCOC(=O)Nc1ccc(-c2nc(-c3cccc(OCCN4CCOCC4)c3)c(-c3ccnc(Br)c3)[nH]2)cc1`, the growth in assay [1] was 35.6%; in assay [2], 56.4%; in assay [4], 42.6%; in assay [5], 11.6%; in assay [6], 30.9%; in assay [7], 38.5%. In addition, the growth in assay [8] was 20.2%.

Turning to `COc1ccc(-c2cc(-c3ccc(Cl)cc3)c(C#N)c(=O)n2CCCCCC(=O)Nc2ccccc2N)cc1`, the growth in assay [1] is 18.6%; in assay [2] it was 58.4%; in assay [4] it was 42.4%; in assay [5], 31%; in assay [6] it was 22.5%; in assay [7], 82.8%. Besides, the growth in assay [8] was 40.4%.

In the case of `N#Cc1c(-c2ccc(Cl)cc2)nc2c(c(-c3ccccc3)nn2-c2ccccc2)c1-c1ccc(O)cc1`, the growth in assay [1] is 55.4%; in assay [2], 62.3%; in assay [3], 49%; in assay [4], 54.4%; in assay [5], 19.6%; in assay [6] it was 14.3%. Also, the growth in assay [7] was 84.9%; in assay [8], 41%.

Consider `O=c1c2cc(F)ccc2sc2c(N3CCNCC3)nc3ccc(F)cc3c12`, for which the growth in assay [1] was 22.2%; in assay [2], 79.8%; in assay [3] it was -94.3% (active); in assay [4], -84.4% (active); in assay [5] it was -62.9% (active); in assay [6] it was -61.2% (active). Moreover, the growth was -90.8% (active) in assay [7] and -78.4% (active) in assay [8].

Turning to `CCOC(=O)c1cn2ncnc(Oc3ccc(NC(=O)NCCN4CCOCC4)c(Cl)c3)c2c1C`, the growth in assay [1] is 80.6%; in assay [2], 96.5%; in assay [3], 97.3%; in assay [4] it was 94.1%; in assay [5] it was 88.5%; in assay [6], 94.7%. For the same compound, the growth in assay [7] is 110%; in assay [8], 103%.

On to `CC1Cc2c(ncn3c(-c4ccc(F)cc4)nnc23)N(C)c2ccccc21` (stereo not drawn), for which the growth is 35.1% in assay [1]; 80.1% in assay [2]; 59.2% in assay [3]; 36.2% in assay [4]; 52.2% in assay [5]; 86% in assay [6]. Moreover, the growth is 80.3% in assay [7] and 72.2% in assay [8].

As for `COc1ccc(C2C(C#N)=C(N)Oc3c2sc2c(C)cccc32)cc1` (stereo not drawn), the growth in assay [1] is 46.9%; in assay [2], 25.1%; in assay [4] it was 26%; in assay [5], 10.8%; in assay [6], 13.2%; in assay [7], 11%. The growth in assay [8] is 11.7%.

For `Cn1cc(-c2ccc3cc(-c4ccc(CC(=O)Nc5cc(C(C)(C)C)nn5C)cc4)cnc3c2)cn1`, the growth in assay [1] was -0.815% (active); in assay [2], -8.22% (active); in assay [3], 5.58% (active); in assay [4], 20.1%; in assay [5] it was 13.4%; in assay [6], 11.5%. Further, the growth in assay [7] is 32.9%; in assay [8], -33.3% (active).

Consider `O=C(/C=C/c1ccc([N+](=O)[O-])o1)NNC(=O)c1cc2ccccc2cc1O`, for which the growth in assay [1] was 2.44% (active); in assay [2] it was -4.88% (active); in assay [3], -13.3% (active); in assay [4], -5.85% (active); in assay [5], 32.9%; in assay [6] it was -100% (active). Further, the growth in assay [7] was -18.4% (active); in assay [8], 11.6%.

On to `O=c1c2cc(F)ccc2sc2c(NCCCNCCO)nc3ccc(F)cc3c12`, for which the growth in assay [1] was 70.2%; in assay [2], 83.9%; in assay [3], -28.4% (active); in assay [4] it was -39.7% (active); in assay [5], 47.9%; in assay [6], -72.8% (active). For the same compound, the growth was 1.69% (active) in assay [7] and 24.9% in assay [8].

For `COc1ccc(CNC(=O)[C@H](O)[C@@H](N)Cc2ccccc2)cc1`, the growth is 110% in assay [1]; 109% in assay [2]; 104% in assay [3]; 104% in assay [4]; 94.5% in assay [5]; 109% in assay [6]. The growth in assay [7] is 105%; in assay [8], 101%.

In the case of `Cc1nc2ccccc2c(/C=C/c2ccccc2)c1C(=O)/C=C/c1ccc(C(F)(F)F)cc1`, the growth is -14.6% (active) in assay [1]; -25.6% (active) in assay [2]; -82.6% (active) in assay [3]; -32.9% (active) in assay [4]; -9.44% (active) in assay [5]; -64.5% (active) in assay [6]. In addition, the growth in assay [7] is -70.5% (active); in assay [8], -58.9% (active).

Turning to `COc1ccc(CN2c3ccccc3CCc3ccccc32)cc1F`, the growth in assay [1] is 47.1%; in assay [2], 54%; in assay [3], -49.4% (active); in assay [4], 20.5%; in assay [5], 20.4%; in assay [6] it was 2.32% (active). The growth was 30.7% in assay [7] and 16.5% in assay [8].

In the case of `CCCCCCCCCCCCCCCCCC1OCC(COC(=O)O[C@]2(CC)C(=O)OCc3c2cc2n(c3=O)Cc3cc4ccccc4nc3-2)O1` (stereo partly drawn), the growth in assay [1] was 64.6%; in assay [2], 80%; in assay [3] it was 92.6%; in assay [4], 57.1%; in assay [5], 44.4%; in assay [6], 66.8%. The results for the growth in assay [7] and in assay [8] were 84.7% and 94.8%, respectively.

Consider `CCCCNc1nc(NN2C(=O)c3cccc4cccc(c34)C2=O)nc(-n2cnc3ccccc32)n1`, for which the growth in assay [1] is 74.7%; in assay [2] it was 98.8%; in assay [3], 99.2%; in assay [4], 109%; in assay [5] it was 72.6%; in assay [6], 88.3%. Also, the growth in assay [7] is 105%; in assay [8] it was 25.4%.

Take `CCc1cccc2c1S/C(=C/c1ccc(Cl)cc1)C2=O`: the growth is 68.2% in assay [1]; 112% in assay [2]; 94.5% in assay [4]; 52.1% in assay [5]; 91.8% in assay [6]; 110% in assay [7]. In addition, the growth in assay [8] was 98.2%.

Take `CCCCn1c(-c2ccc(-c3nc(-c4ccc(Cl)cc4)no3)cc2)nc(-c2ccccc2)c1-c1ccccc1`: the growth in assay [1] was 76.3%; in assay [2], 101%; in assay [4], 88.8%; in assay [5] it was 79%; in assay [6] it was 75.4%; in assay [7] it was 105%. In addition, the growth in assay [8] was 95.2%.

As to `CCN(CC)CCCNc1nc2ccccc2c2c(=O)c3cc(Cl)ccc3sc12`, the growth is 61.3% in assay [1]; 91.2% in assay [2]; -4.23% (active) in assay [3]; 14.3% in assay [4]; 44.4% in assay [5]; 20.2% in assay [6]. For the same compound, the growth in assay [7] is 26.5%; in assay [8], 27%.

As to `O=C(CCN1C(=O)/C(=C/c2ccc(O)cc2)SC1=S)Nc1ccc(Cl)cc1`, the growth in assay [1] was 102%; in assay [2], 99.8%; in assay [4] it was 101%; in assay [5], 89%; in assay [6], 92.2%; in assay [7], 115%. Moreover, in assay [8], the growth is 97.7%.
